aSyn UTR act – Activators working through SNCA 5'UTR binding (MLPCN); alpha-synuclein 5'UTR reporter, activators screen; activity score, % (tested at 7.5 µM), hits read low; 300,000 compounds, 7.1% hits; in the data active means activity score below about -60%
The depositor's hits bear a star. These entries were drawn from the full list.

SMILES	aSyn UTR act
CCOc1ccc(N/C=C/C(=O)c2ccc(OC)cc2)c([N+](=O)[O-])c1	-118*
Brc1c(-c2ccccc2)nc2n1Cc1ccccc1-2	-146*
COc1ccccc1C(=O)Nc1cc(-c2ccc(C)cc2)no1	-178*
Cc1nccc(-c2ccc(-n3cnc4ccccc43)cc2)n1	-96*
CCN(CC)c1ccc(/C=N/N=C(N)N)c(O)c1	87
Cc1ccc2nc(SCC(=O)Nc3ccc4sc(C)nc4c3)c(C#N)cc2c1	-129*
COCCC(=O)N1CCC(C(=O)Nc2ccc(Oc3ccccc3)nc2)CC1	-77*
Cc1cccc(-c2noc(-c3ccc(Cl)cc3[N+](=O)[O-])n2)c1	-151*
O=c1c2ccccc2nc2ccc(NCc3cccs3)nn12	-164*
CC(=O)N1CCN(c2ccc(NC(=O)c3ccccc3)cc2)CC1	-106*
CCn1c(SCC(=O)c2cc(C)n(CC3CCCO3)c2C)nc2ccccc21 (stereo not given)	-119*
COc1ccc(NC(=O)c2oc3ccccc3c2NC(=O)c2ccc3c(c2)OCO3)cc1	-68*
O=C(N/N=C/c1ccsc1)c1ccc2ccccc2n1	-97*
COc1cccc(-c2nnn(CC(=O)N3CCCCC3)n2)c1	-74*
Cc1ccccc1NC(=O)n1ncc2cc(Cl)ccc21	-98*
Cc1ccc(NC(=O)Cc2noc3ccccc23)nc1	-69*
COc1ccc(-n2nc([N+](=O)[O-])c(=NCc3ccc4c(c3)OCO4)n2O)cc1	-109*
O=c1c(Cl)c(N2CCCCC2)cnn1-c1nc2ccccc2[nH]1	93
COc1ccccc1C(=O)Nc1ccc(Br)cc1C	-96*
Cn1/c(=N/N=C/c2ccc(N3CCOCC3)cc2)sc2ccccc21	-65*
COCC1CCN(C(=O)c2ccc3oc(CCCc4ccccc4)nc3c2)C1 (stereo not given)	-95*
CC(=O)c1sc(NC(=O)c2cccc(C)c2)nc1C	-131*
Cc1cccc(/C(N)=N/OC(=O)c2ccc(F)cc2)c1	-141*
O=[N+]([O-])/C=C/c1cn(Cc2ccc(Cl)cc2)c2ccccc12	65
N#Cc1cc2c(nc1SCC(=O)Nc1sc3c(c1C#N)CCC3)CCCC2	-240*
SMILES	aSyn UTR act
Cc1ccc(C(=O)Nc2cccc(C(F)(F)F)c2)cc1NC(=O)c1cnnc2ccccc12	64
O=C(/C=C/c1ccccc1)NCc1ccco1	-72*
CN(C)c1ccc(/C=C(\C#N)C(=O)NCc2ccco2)cc1	-102*
Cc1cc(N/N=C2/CCCc3ccccc32)nc2ccccc12	-172*
CN1C2CCC1/C(=C\c1ccccc1F)C(=O)/C2=C/c1ccccc1F	-89*
CCOc1ccc(C(=O)Nc2ccc3nc(N4CCN(CC)CC4)cc(C)c3c2)cc1	67
Cc1ccc(N=Cc2sc(O)c3ccccc23)c(C)c1	-190*
COc1cccc(-c2nnc3sc(-c4ccco4)nn23)c1	-95*
Cc1cc(C)c2nc(N3CCCC(C(=O)NCCN4CCOCC4)C3)sc2c1 (stereo not given)	-74*
COc1ccc(CNC(=O)Nc2cccc(C)c2)cc1	-153*
CCCOc1ccc(/C=N/NC(=S)Nc2ccccc2[N+](=O)[O-])c(O)c1	101
O=C1CC(/C=C/c2ccc([N+](=O)[O-])cc2)=Nc2ccccc2N1	-112*
COc1cccc(NC(=O)c2ccc(NC(=O)C(C)C)cc2)c1	-115*
COC(=O)c1cc(C(=O)N2CCN(c3cccc(C)c3C)CC2)cc([N+](=O)[O-])c1	78
CCOc1ccc(NC(=O)c2ccc(F)cc2F)cc1	-103*
O=C(NC1=NCCS1)c1csc2ccccc12	-183*
COc1ccc2c(c1)OC/C(=C/c1cccs1)C2=O	-151*
Oc1cccc2ccc(/C=C/c3cccs3)nc12	-172*
CC(C)CC(=O)Nc1ccc2oc(-c3ccncc3)nc2c1	-74*
c1ccc(-c2csc(-n3cccn3)n2)cc1	-130*
Cn1c(-c2ccccc2)cnc1SCc1nc2ccccc2c(=O)[nH]1	-62*
COc1ccc2c(c1)CCc1c(C(=O)N3CCOCC3)noc1-2	-162*
Cn1nc(C(=O)NC2CCCCC2)c2c1-c1ccccc1SC2	-98*
COc1cc(OC)cc(C(=O)O/N=C(\N)c2ccncc2)c1	-68*
CCC(=O)c1ccc(SC(=O)N(C)C)cc1O	-68*
SMILES	aSyn UTR act
N/C(=N\OC(=O)c1cccs1)c1ccccc1	-250*
N#Cc1c(NC(=S)NC(=O)c2ccccc2)sc2c1CCCC2	-96*
CCn1c(SCC(=O)Nc2ccc(C(C)=O)cc2)nc2ccccc21	-70*
O=C(/C=C/c1ccccc1)c1ccccc1	-105*
COc1ccc(/C=C/C(=O)Nc2ccccc2C(=O)O)cc1	83
O=C(COc1ccc(Br)cc1CO)Nc1ccccc1F	-181*
CCN1CCN(CCCNC(=O)c2ccc(/C=C3/Oc4ccccc4N(Cc4cccc(C)c4)C3=O)cc2)CC1	101
O=[N+]([O-])c1cc2c(cc1/C=N/Nc1nc(Nc3ccccc3)nc(N3CCCCC3)n1)OCO2	-63*
COc1ccc(-n2nc3cc(N)c(Br)cc3n2)cc1	-164*
